Results on 40 compounds are retold here after PubChem BioAssay (NCI).

Compounds without any hit were thinned out: in the full panel of roughly 79,000, 15% have a hit. Calls of active or inactive are those of the source. Rule as the data show it: active = growth inhibition above about 70%; inactive = the rest.

A short description of this test: NCI Yeast Anticancer Drug Screen. Data for the mec2-1 strain (AID 157). The following applies: S. cerevisiae mec2-1 strain, at 50.0 µM, active compounds read high. Summed up:
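Readout is yeast growth inhibition, normalised to vehicle-treated controls, in the mec2-1 strain exposed to compound.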
With `CC1(C)C/C(=C\c2cccc(Cl)c2)C(=O)c2ccccc21`, the growth inhibition was 16.6% (inactive).
Consider `Cc1ccc(C)c(NC(=O)C2C(=O)C(=O)N(c3cc(C)ccc3C)C2=O)c1` (stereo not given), for which the growth inhibition is -8.3% (inactive).
On to `Cn1c(=O)c2c(nc(Cl)n2C)n(C)c1=O`, for which the growth inhibition is 14.5% (inactive).
For the compound `CCOC(=O)COc1ccc(C)c2c1C(=O)CC2`, the growth inhibition is -12.9% (inactive).
In the case of `CCOc1ccc(NC(=O)CC2SC(=Nc3ccc(C)cc3C)NC2=O)cc1` (stereo not given), the growth inhibition was 24.5% (inactive).
`CCC(O)C1CCCCC1O` (stereo not given): the growth inhibition is 8.35% (inactive).
Regarding `Cc1ccc(C(=O)OC[C@H]2CC[C@@H](n3cc(N(C)C4CCCCC4)c(=O)[nH]c3=O)O2)cc1`, the growth inhibition is -32.2% (inactive).
Regarding `CN(CC(=O)NC(=O)c1ccccc1)Cc1ccccc1`, the growth inhibition is -9.25% (inactive).
The result for `Cc1ccc([N+](=O)[O-])cc1S(=O)(=O)O` reads 13.2% (inactive); that for `CCN(CC)CCCNc1ccc2ncn3c4ccc(O)cc4c(=O)c1c23`, -36.3% (inactive).
Consider `CCOc1ccc2c(N=[N+]=[N-])cc(C)nc2c1`, for which the growth inhibition was -11.2% (inactive).
For the compound `O=C(NCCNCCO)N/N=C/c1ccccc1`, the growth inhibition is -34.4% (inactive).
As to `S=c1ncnc2cc3[nH][nH]cc3cc12`, the growth inhibition is 2.5% (inactive).
Take `c1ccc(Cn2nnc(-c3ccccc3)n2)cc1`: the growth inhibition is 8.45% (inactive).
Take `COc1ccc(S(=O)(=O)N/N=C/c2cc(I)cc([N+](=O)[O-])c2O)cc1`: the growth inhibition was 0.6% (inactive).
Turning to `COc1ccc(/C=N/NC(=O)C(=O)Nc2ccc(Cl)c([N+](=O)[O-])c2)cc1OC`, the growth inhibition was -20.9% (inactive).
Consider `O=C1OC(=O)c2c(Cl)c(Cl)c(Cl)c(Cl)c21`, for which the growth inhibition is -0.15% (inactive).
For the compound `CC(=O)OCC1OC(n2c(O)c(/C=C3\C=Nc4ccccc43)sc2=S)C(OC(C)=O)C(OC(C)=O)C1OC(C)=O` (stereo not given), the growth inhibition was -11.7% (inactive).
The result for `O=C(Oc1ccccc1Cl)C1=C(C(=O)Oc2ccccc2Cl)CCC1` reads -1.2% (inactive); that for `O=C(O)c1ccccc1C(=O)NCc1ccc(Cl)cc1Cl`, 22.6% (inactive).
Turning to `CN1CCN(CC2C3CCC(C3)C2O)CC1` (stereo not given), the growth inhibition is -18.4% (inactive).
Take `COC(=O)/C=C/C(=O)OC`: the growth inhibition was 14.4% (inactive).
Next, `Cc1sc2c(c1C)/C(=N\O)c1cccn1-2`: -3.4% (inactive); `CCC1CCC(CC)C1OC(C)=O` (stereo not given): -27.7% (inactive).
Consider `COC(=O)C1(C(=O)OC)OC(c2ccc(OC)cc2)[C@H]2C(=O)N(C)C(=O)[C@H]21` (stereo not given in full), for which the growth inhibition was -6% (inactive).
In the case of `C=C(C(=O)NC1CCCCC1)c1ccccc1`, the growth inhibition was -22.4% (inactive).
Regarding `ClCCCOC1CCCCO1` (stereo not given), the growth inhibition is -40.5% (inactive).
The result for `NC(=O)N/N=C(/Cl)C(=O)NNC(N)=O` reads 6.25% (inactive); that for `Cc1ccc(C(=O)c2ccccc2C(=O)O)cc1C(=O)O`, 11.1% (inactive).
Consider `CC/C(=C/c1cccc([N+](=O)[O-])c1)C(=O)O`, for which the growth inhibition was -23.9% (inactive).
Turning to `CC(NNC(=S)N1CCCCCC1)c1cccc[n+]1[O-]` (stereo not given), the growth inhibition was 8.3% (inactive).
Next, `O=c1[nH]c(C(F)(F)F)c(CCc2ccccc2)c(=O)[nH]1`: 20.1% (inactive); `CC[N+](C)(CC)CC[N+]1(C)CCCCCCC1`: 5.45% (inactive).
Take `O=C1c2cccc3cc([N+](=O)[O-])cc(c23)C(=O)N1CC1CCCO1` (stereo not given): the growth inhibition is 15.8% (inactive).
For `C=C1CC[C@H]2C(C)=CC[C@@H]3[C@H](OC(=O)[C@H]3COC)[C@@H]12`, the growth inhibition was -39% (inactive).
The result for `CCOC(=O)c1ccc(-c2ccccc2)cc1` reads -28.9% (inactive).
Next, `O=c1oc2cc(O)ccc2cc1-c1nc2ccccc2o1`: -10.8% (inactive); `CCOC(=O)Cc1cccnc1`: -40% (inactive).
In the case of `Cc1c(C(=O)O)n2cnnc2c2ccccc12`, the growth inhibition was 4% (inactive).
Turning to `O=C(/C=C\c1ccco1)NC(=O)NC(=O)N1CCCCC1`, the growth inhibition was -22.3% (inactive).
